Assay outcomes as filed in PubChem BioAssay.
IL-1B inflam inh: blocks inflammasome-driven IL-1 beta release. THP-1 LPS/ATP IL-1B secretion, AlphaLISA, 16 h; hits give low values. activity change, % at 57.5 µM. 360,000 tested, 4.7% active. AID 743279; in the data active = activity change below about -50%; inconclusive = mostly about -30% to -49%
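THP-1 cells pretreated 1 hr with compounds (up to 57.5 uM final), then stimulated with LPS (250 ng/mL final) plus ATP (1.25 mM final); secreted IL-1B measured by AlphaLISA after 16 hr, decreased signal indicating inhibition.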
TDP1 cell CPT: DT40-hTDP1 cell growth loss with CPT; 420,000 tested, 12% active; chicken DT40 Tdp1-/-;hTDP1 cells + 20 nM CPT, ATP luminescence, 48 h; Potency, µM (titrated, usually from 46.2 µM), without a hit: at the top dose activity change, negative = growth inhibition, hits mostly inhibitors; note: potency is the fitted concentration of half-maximal effect; nearly all actives have a fitted effect of over 55% in size
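Chicken DT40 Tdp1-/- cells stably complemented with human TDP1 were seeded at 400 cells/well in medium containing 20 nM camptothecin, exposed to pin-transferred compounds, and grown at 37 °C for at least 48 hr. Viability was read as ATP luminescence.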
VP16 counter: Gal4-VP16 reporter inhibition counter-screen; AID 2546; Drosophila S2 Gal4-VP16 UAS-luciferase, luminescence, 20 h; Potency, µM (series often up to 53.6 µM), for the others: at the top dose activity, negative = inhibition, hits mostly inhibitors; 310,000 tested, 3.5% active;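 note: Gal4-VP16 expression switched on by copper sulfate through the metallothionein promoter; potency is the fitted concentration of half-maximal effect; nearly all actives have a fitted effect of over 50% in size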
RORgamma inh: blocks mouse ROR gamma transcriptional activity; Drosophila S2 Gal4-RORgamma UAS-luciferase reporter, 20 h; P51450; AID 2551; 310,000 tested, 5.4% active; Potency, µM (doses to about 53.6 µM), for the others: at the highest dose activity change, negative = inhibition, usual class: inhibitors; note: potency is the fitted concentration of half-maximal effect; nearly all actives have a fitted effect of over 60% in size
Target sequence (P51450 whole entry, looked up, the tested form may be a part): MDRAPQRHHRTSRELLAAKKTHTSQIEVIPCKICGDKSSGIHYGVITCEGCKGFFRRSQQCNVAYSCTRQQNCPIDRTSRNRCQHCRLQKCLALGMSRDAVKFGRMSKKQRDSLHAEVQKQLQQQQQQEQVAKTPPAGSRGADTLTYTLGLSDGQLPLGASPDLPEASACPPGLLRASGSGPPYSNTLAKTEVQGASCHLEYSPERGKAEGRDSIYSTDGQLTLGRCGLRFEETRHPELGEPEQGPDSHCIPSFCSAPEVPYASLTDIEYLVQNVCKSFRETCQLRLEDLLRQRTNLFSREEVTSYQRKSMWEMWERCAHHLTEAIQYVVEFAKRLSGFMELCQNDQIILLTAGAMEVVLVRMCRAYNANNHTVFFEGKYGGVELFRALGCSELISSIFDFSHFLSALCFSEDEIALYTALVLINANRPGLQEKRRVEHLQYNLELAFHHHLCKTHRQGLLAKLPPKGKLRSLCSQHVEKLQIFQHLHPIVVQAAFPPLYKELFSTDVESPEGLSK
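In this cell-based reporter format, copper sulfate (700 uM final) drives Gal4–ROR gamma fusion expression from a metallothionein promoter in Drosophila Schneider cells; compounds preincubated 1 hr, reporter read after 20 hr at ambient temperature.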
TDP1 cell noCPT: qHTS for Inhibitors of human tyrosyl-DNA phosphodiesterase 1 (TDP1): qHTS in cells in absence of CPT; AID 686978, 2013; DT40 Tdp1-/- hTDP1 cells, no CPT, ATP luminescence, 48 h; Potency, µM (top dose mostly 46.2 µM), for the others: top-dose activity change, negative = growth inhibition, actives largely listed as inhibitors; 420,000 tested, 15% active; note: potency is the fitted concentration of half-maximal effect; nearly all actives have a fitted effect of over 55% in size
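Compound effects on proliferation are scored in DT40 Tdp1-/-;hTDP1 cells in the absence of CPT. ATP levels (CellTiter-Glo luminescence) are recorded after a ≥48 hr, 37 °C incubation.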
LDHA block: LDHA (human) enzyme inhibition. P00338. purified LDHA, NADH/diaphorase-resazurin fluorescence; hits give low values. activity change, % (values are at about 110 or 230 µM). 480,000 tested, 0.15% active; in the data active = activity change below about -30%; inconclusive = mostly about -25% to -30%;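 note: plate controls were DMSO wells for no effect and wells without enzyme for full effect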
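Remaining NADH was detected by diaphorase (0.133 mg/mL) converting 37 µM resazurin to fluorescent resorufin, read at 0 and 20 minutes. The preceding 5-minute room-temperature reaction used 2 nM LDHA, 0.2 mM sodium pyruvate and 0.06 mM NADH at pH 7.4.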
Numbers without * were called inactive; u = inconclusive; x = not tested or not shown. Most compounds without a hit are left out; they make up all but 18% or so of the library. Unless noted, calls come from the whole dose curve; as a rule, active = well fitted curve in the direction sought with a large enough effect; inconclusive = small, poorly fitted or top-dose-only effect, or another doubt; inactive = no such curve, though single readings can be large; an effect the other way counts as inactive or inconclusive. Unless noted, % is set by controls: 0 for no effect and ±100 for the full control effect.

SMILES	IL-1B inflam inh	TDP1 cell CPT	VP16 counter	RORgamma inh	TDP1 cell noCPT	LDHA block
Cc1ccc2ncc(C(=O)c3ccc(C)c(C)c3)c(S(=O)(=O)c3ccc(F)cc3)c2c1	x	8.2µM*	x	x	9.2µM*	1.3
COC(=O)N/N=C/c1cn(CCCOc2ccccc2)c2ccccc12	-22.3	25.9µM*	-19.3%	17.3%	u	-0.1
COc1ccc(N2C(=O)CSC2c2ccc(F)cc2)cc1 (stereo not drawn)	-12.3	3.1%	-3.8%	27.8%	-14.2%	-2.6
Cn1c(=O)n(C)c2cc(N3CCCCC3)c(NC(=O)Nc3ccc(Br)cc3)cc21	x	u	x	x	u	-4.9
COc1ccc(C(C)=O)cc1COC(=O)c1cnc(Cl)c(Cl)c1	-81.7*	-5.5%	3.4%	-40.0%	-2.7%	-11.7
CC(CN1CCOCC1)OC(=O)COc1ccc(Br)cc1 (stereo not drawn)	x	x	x	x	x	-0.6
Clc1ccc(C2Cc3ccccc3N2)cc1 (stereo not drawn)	x	x	x	x	x	2.7
Cc1ccc(C)c(-c2csc(NC(=O)c3cc(C)no3)n2)c1	x	x	x	x	x	2.2
C=CCOc1c(Br)cc(/C=C2\SC(=Nc3ccccc3)NC2=O)cc1OC	-0.1	u	-28.6%	u	20.6µM*	-1.6
Cc1cccc(OCC(=O)N(Cc2nnc(-c3ccccc3Cl)o2)C2CC2)c1	-2.1	16.4µM*	x	x	u	-2.0
CC(C)c1ccc2[nH]c(O)c(N=NC(=O)c3cccc(S(=O)(=O)N4CCCCC4)c3)c2c1	17.1	11.6µM*	1.7%	u	9.2µM*	-10.1
COC(=O)C1=C(N)Oc2cc(C)n(C)c(=O)c2C1c1cccc(OC)c1 (stereo not drawn)	x	x	x	x	x	-23.2
CCN(C(=S)NCc1ccccc1)c1cccc2ccccc12	-7.7	u	u	7.08µM*	-14.6%	-1.8
CC(/C=C/c1cccc([N+](=O)[O-])c1)=N/NC(=O)c1cccnc1	-13.9	u	5.01µM*	3.16µM*	u	-2.3
O=C(CSCc1ccc(Cl)cc1)N1CCOCC1	-4.5	-4.7%	-5.9%	-10.2%	-7.9%	-3.3
Nc1c(C(=O)O)sc2nc(-c3ccccc3)cc(-c3ccc(Cl)cc3)c12	-4.7	-13.1%	-7.5%	u	-18.8%	-11.7
Cc1ccc(Cn2c(C)c(C(=O)NCc3cccc(C(F)(F)F)c3)sc2=O)cc1	-24.4	-1.0%	x	x	0.6%	-3.9
Cc1ccc(NC(=O)CC2S/C(=N/N=C3/NC(=O)CS3)NC2=O)cc1 (stereo not drawn)	-3.5	-10.5%	-7.0%	u	-0.9%	3.1
COc1ccc2c(c1)/C(=C/c1cc(OC)c(OC)c(OC)c1)C(=O)N2	-6.0	0.517µM*	x	x	0.731µM*	-11.3
CN(C)c1ccccc1C(=O)c1ccccc1N(C)C	24.4	4.61µM*	u	u	4.11µM*	-5.1
CCOC(=O)C(NC(=O)c1ccc(OC)cc1)(Nc1cc(Cl)ccc1OC)C(F)(F)F (stereo not drawn)	x	x	x	x	x	3.7
O=C(NCc1ccc(OCC(F)(F)F)cc1)c1ccc(S(=O)(=O)N2CCOCC2)cc1	x	x	x	x	x	-4.3
COc1cc2c(=O)n(CCCN3CCOCC3)c(=S)[nH]c2c(OC)c1OC	37.7	5.8µM*	1.2%	-26.0%	23.1µM*	-2.5
NC(=S)NN=Cc1c[nH]c2nccnc12	50.9	16.4µM*	x	x	13µM*	7.4
COc1ccc(-c2ccc3c(N)c(C(=O)Nc4cc(F)ccc4C)sc3n2)cc1	x	u	x	x	14.6µM*	-2.6
SMILES	IL-1B inflam inh	TDP1 cell CPT	VP16 counter	RORgamma inh	TDP1 cell noCPT	LDHA block
O=C(Nc1cccc(-c2nc3ccccc3o2)c1)c1ccccc1Cl	x	x	x	x	x	4.5
O=C/C(=C\Nc1ccc(Cl)cn1)c1nc2ccccc2o1	16.5	u	22.4µM*	14.1µM*	u	-2.9
COc1ccc(-c2ccc3c(c2)C2CC3CCN2C(=O)C(C)(C)C)cc1 (stereo not drawn)	-5.6	u	x	x	20.6µM*	2.9
COc1ccc(N2CCN(C(=O)c3ccccc3)CC2)c([N+](=O)[O-])c1	-6.4	-11.2%	-9.2%	63.1%	-23.9%	1.9
CCn1c(=O)c(N2CCC(NC(=O)Nc3cccc(C)c3)CC2)nc2ccccc21	x	x	x	x	x	-0.3
CCOc1ccc(CN=C2NS(=O)(=O)C(c3ccc(C)c(C)c3)=C2C)cc1	x	x	x	x	x	4.1
Cc1ccc(-c2csc(NC(=O)N3CCOCC3)n2)cc1	-23.9	u	0.6%	u	u	7.4
Cc1cnc(NC(=O)Nc2ccc(OCc3ccccc3)cc2)c(Br)c1	-5.3	u	-5.2%	32.2%	16.4µM*	11.4
Cc1cccc(C(=O)Nc2ccc(C(=O)OCc3cc(=O)n4ccsc4n3)cc2)c1	x	x	x	x	x	-10.0
CC(=O)c1ccc(N2CCN(C(=O)Nc3cccc(F)c3)CC2)cc1	-4.7	20.6µM*	-1.5%	12.7%	u	-4.2
CCn1c(SCC(=O)N2CCc3ccccc32)nnc1-c1c[nH]c2ccccc12	-12.0	u	-29.9%	29.6%	20.6µM*	-3.2
C/C(CCc1ccc2c(c1)OCO2)=N\NC(=S)NC(C)C	-10.0	18.4µM*	4.47µM*	2.24µM*	16.4µM*	4.8
CCc1ccccc1NC(=O)Nc1ccc2c(c1)N(CC)C(=O)c1ccccc1S2	x	8.2µM*	x	x	14.6µM*	0.1
Cc1ccc(NC(=O)c2sc3nc(C)nc(N4CCN(c5ccccn5)CC4)c3c2C)c(C)c1	-60.2*	-26.1%	-3.5%	9.9%	u	-5.2
CCOc1ccc2oc(C(=O)NC3CCN(Cc4ccccc4)CC3)c(C)c2c1	-63.6*	3.66µM*	5.9%	-1.1%	5.17µM*	-13.0
CCc1nc2ccccc2c(NC(=O)CNC(C)(C)C)c1C	x	x	x	x	x	1.1
C=CCNc1nc(C(=O)OCC(=O)NCc2cccc(OC)c2)cs1	x	x	x	x	x	-1.0
Cc1ccc(NC(=O)c2ccc(S(=O)(=O)NCc3ccco3)cc2)cc1	-10.4	-26.8%	-6.5%	-40.6%	-12.0%	-4.1
O=C(Cn1nc(-c2ccc(Cl)cc2)c2ccccc2c1=O)Nc1ccccc1	x	x	x	x	x	2.3
O=C(OCc1cccs1)C1=NN(C2CCS(=O)(=O)C2)C(=O)CC1 (stereo not drawn)	x	x	x	x	x	0.6
COc1cc(/C=C2\Oc3cc(OS(C)(=O)=O)cc(C)c3C2=O)cc(OC)c1OC	x	x	x	x	x	11.2
O=Cc1cc(Cc2ccccc2Cl)cc(Br)c1O	x	x	x	x	x	16.5
Cn1nc(C(=O)NCCCN2CCCCC2)c2c1-c1ccccc1SC2	-9.4	u	-3.1%	-0.7%	u	-0.3
Cc1c(Cl)cccc1NC(=O)CSc1nc(=O)[nH]c2c1CCCC2	x	20.6µM*	x	x	20.6µM*	-11.5
